Experimental data as given in PubChem BioAssay (NCI).
About 83,000 compounds went through this panel and 20% of them were active in at least one assay; those are over-represented in the sample as a whole.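 The endpoint reported here, percent growth, reads 100 for growth as untreated, 0 for no net growth and -100 for all cells dead.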 The source made the active and inactive calls. How the source made its calls: active means growth percent below 10; inactive means the rest.

Tests used:
Assay in all cases: NCI-60 one-dose screen, 48 h (100 = growth as untreated, 0 = no growth, -100 = all killed)
Settings in all cases: 10 µM unless noted
[1] = test system: SR leukemia
[2] = test system: RPMI-8226 leukemia
[3] = test system: OVCAR-8 ovarian
[4] = test system: OVCAR-5 ovarian
[5] = test system: OVCAR-4 ovarian
[6] = test system: SK-OV-3 ovarian
[7] = test system: IGROV1 ovarian
[8] = test system: OVCAR-3 ovarian
[9] = test system: HS 578T breast
[10] = test system: NCI/ADR-RES ovarian
[11] = test system: T-47D breast
[12] = test system: BT-549 breast
[13] = test system: MDA-MB-435 melanoma
[14] = test system: SW-620 colon
[15] = test system: MCF7 breast
[16] = test system: HCT-116 colon
[17] = test system: HCC-2998 colon
[18] = test system: KM12 colon

Measured: growth

COc1cc(Nc2ncccc2NC(=O)c2cn(Cc3cccc(Oc4ccccc4)c3)nn2)cc(OC)c1
active: [13] -6.08%
inactive: [1] 40.8% | [2] 71.6% | [3] 87.8% | [4] 107% | [5] 92.7% | [6] 96.2% | [7] 99.3% | [8] 85.3% | [9] 79.3% | [10] 76% | [11] 65% | [12] 85.5% | [14] 86.1% | [15] 49.3% | [16] 91.1% | [17] 71.6% | [18] 62.2%

COc1ccc(C2C3=C(COC3=O)N(CCO)c3cc4c(cc32)OCCO4)cc1OC (stereo unspecified)
inactive: [1] 16.8% | [2] 28.5% | [3] 53.3% | [4] 67.1% | [5] 41.3% | [6] 29.2% | [7] 37.1% | [10] 65.4% | [11] 25.9% | [12] 53.9% | [14] 13.2% | [15] 15.9% | [16] 18.2% | [17] 48.7% | [18] 23.2%
active: [8] -37% | [9] -11.4% | [13] -44.1%

O=C(Nc1cccc(NC(=O)C2CCCCC2)c1)c1ccccn1
inactive: [1] 88.9% | [2] 105% | [3] 104% | [4] 105% | [5] 101% | [6] 102% | [7] 98.7% | [8] 104% | [9] 111% | [10] 93.8% | [11] 95.7% | [12] 102% | [13] 102% | [14] 115% | [15] 86.4% | [16] 93.6% | [17] 87.4% | [18] 98.6%

COc1ccc2nc3cc(Cl)ccc3c(NCCN)c2c1
inactive: [6] 69.3% | [9] 91.7% | [10] 19%
active: [1] -45.4% | [2] -23.6% | [3] -33.5% | [4] -61.6% | [5] -86% | [7] -27% | [8] -84.8% | [11] -72.3% | [12] -45.7% | [13] -90.2% | [14] -68.9% | [15] -70.2% | [16] -73.2% | [17] -73.2% | [18] -64%

CCN(CC)CCOc1ccc(Nc2ncc3cc(-c4ccc(O)cc4)c(=O)n(C)c3n2)cc1
active: [1] -20.5% | [14] -33.7%
inactive: [2] 70.6% | [3] 55.7% | [4] 57.9% | [5] 110% | [6] 53% | [7] 23.2% | [8] 71.1% | [9] 33.5% | [10] 84% | [11] 67.4% | [12] 30.1% | [13] 61.1% | [15] 51.5% | [16] 32% | [17] 86.8% | [18] 37.2%

COc1cc2c3c(n(CCCCNCCCn4c5c(c6cc(OC)c(OC)cc6c4=O)C(=O)c4cc6c(cc4-5)OCO6)c(=O)c2cc1OC)-c1cc2c(cc1C3=O)OCO2
inactive: [1] 66.6% | [2] 105% | [3] 101% | [4] 98.6% | [5] 102% | [6] 96.3% | [7] 95% | [8] 98.7% | [9] 104% | [10] 98.6% | [11] 88.7% | [12] 106% | [13] 105% | [14] 95.2% | [15] 93.6% | [16] 93.9% | [17] 105% | [18] 93.8%

CC(C(=O)O)n1c(O)c(C=Nc2cccnc2)sc1=S (stereo unspecified)
inactive: [1] 97.8% | [2] 83.6% | [3] 90.7% | [4] 98.9% | [5] 92.4% | [6] 98.4% | [7] 84.2% | [8] 105% | [9] 74.9% | [10] 98.7% | [11] 81.2% | [12] 89.2% | [13] 100% | [14] 102% | [15] 86.7% | [16] 89.4% | [17] 111% | [18] 98.7%

Cc1ccc(C)n1/C=C/n1c(C)ccc1C
inactive: [1] 122% | [2] 78.6% | [3] 99.3% | [4] 101% | [5] 98.4% | [6] 100% | [7] 16.2% | [8] 146% | [9] 113% | [10] 92.4% | [11] 90.5% | [12] 91% | [13] 91.9% | [14] 110% | [15] 106% | [16] 104% | [17] 95% | [18] 109%

Cc1ccc(N=Nc2c(N)nn(-c3ccccc3)c2N)cc1
active: [1] -16.6% | [2] -1.12% | [8] 0.588% | [10] -5.12% | [12] -3.98% | [13] -52.1% | [15] 7.61%
inactive: [3] 41.6% | [4] 55.3% | [5] 75% | [6] 37.2% | [7] 48.3% | [9] 36.1% | [11] 21.5% | [14] 23.2% | [16] 15.6% | [17] 46.1% | [18] 27.6%

COc1ccc(/C=C/C(=O)c2cc3c(N)c(C(=O)Nc4ccc(OC)cc4)sc3nc2C)cc1
active: [3] 7.03% | [8] 2.94% | [9] 8.09% | [10] 6.34% | [13] -23%
inactive: [1] 11.8% | [2] 37.7% | [4] 42.9% | [5] 53.5% | [6] 16.1% | [7] 33% | [11] 57.2% | [12] 24.6% | [14] 19.2% | [15] 14.3% | [16] 16.6% | [17] 15.9% | [18] 13.1%

CC1(C)CC2=C3C=C[C@@H]4[C@@]5(C)CC[C@H](O)C(C)(C)[C@@H]5CC[C@@]4(C)[C@]3(C)CC[C@@]2(C(=O)O)CC1=O
inactive: [1] 50.5% | [3] 62.6% | [4] 99.5% | [5] 38% | [6] 75.9% | [7] 35.3% | [8] 22.2% | [9] 73% | [10] 61.2% | [11] 42.2% | [12] 36.7% | [13] 39.4% | [14] 43.8% | [15] 31.9% | [16] 12.8% | [17] 70.3% | [18] 42.6%
active: [2] 4.49%

CCN(CC)c1ccc(/C=C\c2cc(C)c3cc(C)ccc3n2)cc1
inactive: [1] 34.2% | [2] 17.3% | [3] 34.8% | [4] 70.9% | [5] 50.4% | [6] 40.1% | [7] 22% | [8] 33.4% | [9] 42.5% | [14] 23.1% | [15] 19.9% | [17] 13.6% | [18] 27.1%
active: [10] -4.28% | [11] -22.3% | [12] -11.5% | [13] 3.36% | [16] 6.6%

CCCCn1sc(=O)n(Cc2ccc(CNC(=O)OCc3ccc4c(Cl)cc(Cl)c(O)c4n3)cc2)c1=O
active: [10] 9.16%
inactive: [1] 65.6% | [2] 63% | [3] 38% | [4] 98.4% | [5] 65.2% | [6] 88.3% | [7] 57.4% | [8] 66.3% | [9] 82.3% | [11] 62.8% | [12] 81.4% | [13] 69.6% | [14] 61% | [15] 63.5% | [16] 46.3% | [17] 98.7% | [18] 65.1%

CC[C@]12C=CCN3CC[C@@]4(c5ccc(OC)cc5N(C)[C@H]4[C@@](O)(C(=O)OC)[C@@H]1OC(=O)CCCN1CCOCC1)[C@@H]32
inactive: [1] 111% | [2] 96.2% | [3] 104% | [4] 114% | [5] 108% | [6] 111% | [7] 112% | [8] 108% | [9] 107% | [10] 106% | [11] 106% | [12] 105% | [13] 100% | [14] 105% | [15] 103% | [16] 101% | [17] 109% | [18] 107%

CCCC(O)Cn1ncc(C(=O)OCC)c1NC(=O)NCc1cccc(F)c1 (stereo unspecified)
inactive: [1] 80.1% | [2] 75.2% | [3] 94.8% | [4] 100% | [5] 87.2% | [6] 100% | [7] 97.2% | [8] 99.7% | [9] 110% | [10] 95.5% | [11] 88.2% | [12] 78.5% | [13] 101% | [14] 107% | [15] 91.8% | [16] 71.6% | [17] 90.6% | [18] 105%

CN1CCN(CCOc2ccc(-c3cnc4c(-c5ccc(C(F)(F)F)cc5)cnn4c3)cc2)CC1
inactive: [3] 27.2% | [4] 79.7% | [5] 57.2% | [6] 85.6% | [7] 38.8% | [9] 56% | [10] 52.8% | [11] 27.1% | [12] 47.8% | [13] 11.8% | [15] 10.3% | [17] 33.1%
active: [1] -8.03% | [2] 1.38% | [8] -3.51% | [14] -63.1% | [16] -55.3% | [18] -28.1%

Cc1c2cnccc2c(C)c2c1c1cc(C3OCCCO3)ccc1n2C
active: [1] 4.22% | [2] -21.6% | [3] 6.68% | [4] -3.71% | [5] -2.47% | [6] -6.97% | [7] 2% | [8] 0.203% | [9] -3.27% | [10] -9.92% | [11] -4.56% | [12] -37% | [13] -28.1% | [14] 4.71% | [15] 0.909% | [16] 1.45% | [17] -15.1% | [18] 5.75%
